This passage reports outcome and AC50 results from PubChem BioAssay (EPA / NIEHS).

Active and inactive are the calls of the source. Rule for the calls: active = hit-call score of the fitted dose curve at least 0.9, where 1 is the maximum; inactive = score below 0.9.

Read-out in the test: HGF (gene 3082)
Briefly: LTEA_HepaRG_HGF: Life Technologies and Expression Analysis (LTEA) Assay for Hepatocyte Growth Facto (HGF) using HepaRG (AID 2283505). Conditions: mRNA level, 48 h; actives raise or lower the signal. Here is the method: LTEA_HepaRG is a cell based, multiplexed-readout assay that uses HepaRG, a human liver cell line, with measurements taken at 48 hours after chemical dosing on a 96-well plate.LTEA_HepaRG_HGF is one of 102 assay component(s) measured in the LTEA HepaRG cell culture assay. It is a marker of Cell proliferation, survival, death.Data from the assay component LTEA_HepaRG_HGF was analyzed into 1 endpoint. This assay endpoint, LTEA_HepaRG_HGF, was analyzed with bidirectional fitting relative to DMSO as the negative control and baseline of activity. Using a type of inducible reporter, measures of mRNA induction for gain or loss-of-signal activity can be used to understand regulation of transcription factor activity. To generalize the intended target to other relatable targets, this assay endpoint is annotated to the growth factor intended target family, where the subfamily is hepatocyte growth factor.
A total of 1060 chemcials from the ToxCast library were tested in eight-point concentration-response experiments. Cell culture and cytotoxicity assays were conducted at Thermo Fisher Scientific's Custom Services facility (Madison, WI). A single lot of human HepaRG cells (Thermo Fisher Scientific, Frederick, MD) was used for the cell culture experiments. 96-well format collagen type I coated plates of human HepaRG cells were prepared using established methods. Briefly, cryopreserved HepaRG cells were thawed, plated at a density of approximately 100,000 cells/well in HepaRG Thaw, Plate, and General Purpose media (HPRG770, Thermo Fisher Scientific), and incubated for 48 hours. 0.5% DMSO was selected as vehicle control to balance the requisite need of DMSO in HepaRG cultures to maintain differentiation (for example, baseline metabolism, proportions of hepatocytes vs. cholangiocytes), while enabling further hepatic receptor pathway activation (for example, PXR and CAR) in response to chemical exposure. 48 hours after plating, the culture medium was replaced with HepaRG Serum-Free Incudtion Media. Cells were exposed to each test chemical in duplicate and maintained in CO2 incubators for another 48 hours. Chemical plates were thawed to room temperature and 200x concentrations of treatment groups were prepared. 8-point conentration-reponse curves were made with the highest exposure at 100 uM, followed by half-log dilutions, all in 0.5% DMSO. Each test plate contained variouse controls, induction positive controls (1mM phenobarbital), cytotoxicity positive controls ([…] aflatoxin B1), vehicle controls (0.5% DMSO), and total lysis controls (0.5% DMSO). Cell morphology images were taken using an Essen IncuCyte FLR automated microscope, with six 96-well plates imaged in about 24 minutes. Images were captured and exported and JPEG files. Spent culture media was transfered to black-well plates for the LDH assay, and remaining media was sorted at -80 C for later use. Cells were treated with RLT buffer and frozen until shipped for gene expression analysis. Total RNA was isolated from the cell suspension in 75 uL of Buffer RLT (Qiagen, Germantown, MD 20874) by Quintiles/Expression Analysis (Durham, NC) using a custom isolation procedure. Total RNA from each plate well was transferred to a preamplification plate. Fluidigm's 96.96 Dynamic ArrayTM (Fluidigm, Amsterdam, the Netherlands) technology was used for gene expression analyses by quantitative reverse transcription polymerase chain reaction (qRT-PCR, performed by Quintiles/Expression Analysis, Durham, NC)89. Standard TaqManTM Assays (Applied Biosystems/ThermoFisher Scientific, Foster City, CA) were used to assess the expression of 93 genes selected based on their selectivity and sensitivity to important hepatic receptors known to be modulated by environmental chemicals; importance in human hepatocyte functionality; and hepatotoxicity. […]
Take `Cc1cc(F)ccc1-c1cc(N2CC[C@@H](O)[C@H]2CO)ncc1N(C)C(=O)C(C)(C)c1cc(C(F)(F)F)cc(C(F)(F)F)c1`: the molecule was classed as inactive.
Turning to `CCCCCCCCN(C)CCCCCCCC`, the call was inactive.
On the same count and under the same terms, with `CC[C@@H]1C[C@H](N(Cc2cc(C(F)(F)F)cc(C(F)(F)F)c2)C(C)=O)c2cc(C(F)(F)F)ccc2N1C(=O)OC(C)C` the entry was “inactive”.
As for `CC(C)(O)c1ccc(CNC(=O)c2cccnc2Oc2ccc3nonc3c2)cc1`, the result was inactive.
As to `O=c1c(-c2ccc(O)cc2)coc2cc(O)cc(O)c12`, the molecule was called inactive.
For `OCCO`, the molecule was classed as inactive.
Usually AC50 stands for the midpoint of the concentration-response curve, whichever way the signal moves. With `CC(C)(C)c1cc(/C=C2\SC(N)=NC2=O)cc(C(C)(C)C)c1O`, the AC50 was 24.5 µM (active).
In the case of `CCCOC(=O)c1cc(O)c(O)c(O)c1`, the call was inactive.
Still for that read-out and setting: with `Cc1ccc2oc(CN(Cc3ccccc3)C(=O)Nc3c(F)cc(F)cc3F)c(-c3ccc(Cl)cc3)c2c1` the entry was “inactive”; with `O=CCCCC=O`, “inactive”.
Same read-out and setting: with `CCCCCCCC[Si](OCC)(OCC)OCC` the entry was “inactive”; with `CCCCOC(=O)CC(CC(=O)OCCCC)(OC(C)=O)C(=O)OCCCC`, “inactive”; with `COc1cc(C(=O)NC2CCN(C)CC2)ccc1Nc1ncc2c(n1)N(C1CCCC1)CC(F)(F)C(=O)N2C`, “inactive”.
The same measure, in the same setting: next, `CN1C(=O)N(c2ccccc2Br)Cc2cnc(Nc3ccc4c(c3)OCC(CO)O4)nc21` (stereo not given): “inactive”; `O=C=NCCCCCCN=C=O`: “inactive”.
On to `CC(C)(C)c1csc(-c2cc3cc(OCc4ccccc4CC(=O)O)ccc3o2)n1`, for which the molecule was classed as inactive.
For the molecule `Cc1oc2c(NC(=O)c3c(Cl)cccc3Cl)cccc2c1C(C)(C)O`, the AC50 is 85.7 µM (active).
On to `CO[C@H]1/C=C/O[C@@]2(C)Oc3c(C)c(O)c4c(O)c(c(/C=N/N5CCN(C)CC5)c(O)c4c3C2=O)NC(=O)/C(C)=C\C=C\[C@H](C)[C@H](O)[C@@H](C)[C@@H](O)[C@@H](C)[C@H](OC(C)=O)[C@@H]1C`, for which the result was inactive.
Regarding `O=C1c2ccccc2C(=O)N1CCc1noc(-c2ccc(CN3CCCCCC3)s2)n1`, the molecule was classed as inactive.
For the molecule `CCCCOC(=O)c1ccc(O)cc1`, the molecule was classed as inactive.
Turning to `Cc1ccc(C(C)C)cc1`, the molecule was classed as inactive.
In the case of `C[C@]12CC[C@@H]3c4ccc(O)cc4CC[C@H]3[C@@H]1CC[C@H]2O`, the result was inactive.
For the molecule `O=C1CCC(C2CCCCC2)CC1`, the molecule was called inactive.
Regarding `Cc1cc2c(cc1C(F)(F)F)N(C(=O)Nc1ccc(Oc3cccnc3C)nc1)CC2`, the call was inactive.
For `CCO[Si](CCCNC(N)=O)(OCC)OCC`, the result was inactive.
For `Clc1ccccc1C(c1ccccc1)(c1ccccc1)n1ccnc1`, the AC50 was 26.7 µM (active).
Still for that read-out and setting: next, `Cc1c2ccccc2c(C)c2c1ccc1ccccc12`: 63.3 µM (active).
On to `CC(C)(c1cc(Br)c(O)c(Br)c1)c1cc(Br)c(O)c(Br)c1`, for which the outcome was inactive.
On the same count and under the same terms, next, `O=c1[nH]sc2ccccc12`: “inactive”; `CCCCCCCCCCCCO`: “inactive”; `CC(O)CC(C)(C)O` (stereo not given): “inactive”.
Same read-out and setting: next, `CN(C)c1ccc(C(=C2C=CC(=[N+](C)C)C=C2)c2ccc(N(C)C)cc2)cc1`: “inactive”; `Cc1occc1C(=O)Nc1ccc(C(=O)N2CCC(F)(F)/C(=C\C(=O)N3CCC(N4CCCCC4)CC3)c3ccccc32)cc1`: “inactive”.
Regarding `CCCCCc1ccc(N)cc1`, the molecule was called inactive.
Still for that read-out and setting: with `CN1C(=O)CC[C@H]1c1cccnc1` the entry was “inactive”; with `O=C1O[C@H]([C@@H](O)CO)C(O)=C1O`, “inactive”; with `Oc1ccc2ccccc2c1`, “inactive”.
In the case of `CCN(Cc1cccc(S(=O)(=O)O)c1)c1ccc(C(=C2C=CC(=[N+](CC)Cc3cccc(S(=O)(=O)O)c3)C=C2)c2ccccc2S(=O)(=O)[O-])cc1`, the outcome was inactive.
Turning to `Cc1ncc(CO)c(CO)c1O`, the molecule was classed as inactive.
Still for that read-out and setting: next, `CC1(C)NC(=O)N(c2ccc([N+](=O)[O-])c(C(F)(F)F)c2)C1=O`: “inactive”.
